Common to all, as to conditions: mRNA level, 48 h; actives raise or lower the signal
Read-out in assay [1]: Alkaline Phosphatase, Placental (ALPP) gene, ALPP (gene 250)
The assay is described as follows: LTEA_HepaRG_ALPP: Life Technologies and Expression Analysis (LTEA) Assay for Alkaline Phosphatase, Placental (ALPP) gene using HepaRG (AID 2283468). A digest of the protocol: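 ALPP transcript level, measured by qRT-PCR and normalized to three housekeeping genes (ACTB, GAPDH, POLR2A), after 48 h dosing of differentiated HepaRG in serum-free induction medium. Top concentration 100 uM with half-log dilutions (8 points, 0.5% DMSO, duplicates); bidirectional fitting relative to DMSO.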

Read-out in assay [2]: Bcl-2 (BAD) gene, BAD (gene 572)
The assay is described as follows: LTEA_HepaRG_BAD: Life Technologies and Expression Analysis (LTEA) Assay for Bcl-2 (BAD) gene using HepaRG (AID 2283469). A digest of the protocol:
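Differentiated human HepaRG cells in serum-free induction medium were exposed in duplicate for 48 h to eight concentrations (top 100 uM, half-log steps, 0.5% DMSO). BAD mRNA was quantified by qRT-PCR normalised to ACTB, GAPDH and POLR2A, with bidirectional fitting versus DMSO.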

Read-out in assay [3]: Bcl-2 (BAX) gene, BAX (gene 581)
In words: LTEA_HepaRG_BAX: Life Technologies and Expression Analysis (LTEA) Assay for Bcl-2 (BAX) gene using HepaRG (AID 2283470). A digest of the protocol:
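Differentiated HepaRG cells exposed 48 h in serum-free induction medium, eight half-log concentrations from 100 uM, in duplicate, 0.5% DMSO vehicle. BAX mRNA by TaqMan qRT-PCR, normalised to ACTB, GAPDH and POLR2A.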

Read-out in assay [4]: adenosine kinase (ADK) gene, ADK (gene 132)
In words: LTEA_HepaRG_ADK: Life Technologies and Expression Analysis (LTEA) Assay for adenosine kinase (ADK) gene using HepaRG (AID 2283471). In a few lines: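 Following 48 h exposure of HepaRG cells in 0.5% DMSO (top concentration 100 uM, duplicate wells), ADK mRNA induction or suppression was measured by qRT-PCR, normalised to ACTB/GAPDH/POLR2A, and fitted bidirectionally relative to vehicle.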

Read-out in assay [5]: Alpha-fetoprotein (AFP) gene, AFP (gene 174)
The assay is described as follows: LTEA_HepaRG_AFP: Life Technologies and Expression Analysis (LTEA) Assay for Alpha-fetoprotein (AFP) gene using HepaRG (AID 2283472). A digest of the protocol:
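Differentiated human HepaRG cells exposed 48 h in serum-free induction medium, 8-point half-log series from 100 uM in 0.5% DMSO, duplicate. AFP mRNA by qRT-PCR, normalized to ACTB, GAPDH, POLR2A; bidirectional fit vs DMSO.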

Read-out in another assay: BCL2L11 (gene 10018)
The assay is described as follows: LTEA_HepaRG_BCL2L11: Life Technologies and Expression Analysis (LTEA) Assay for Bcl-2 (BCL2L11) gene using HepaRG (AID 2283473). In a few lines: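 BCL2L11 transcript levels are measured by Fluidigm qRT-PCR, normalized to three housekeeping genes. HepaRG cultures were plated 48 h, then treated 48 h with test chemical (top 100 uM, half-log, 0.5% DMSO vehicle); curves were fitted bidirectionally against DMSO.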

Read-out in assay [6]: Apolipoprotein A-V (APOA5) gene, APOA5 (gene 116519)
In words: LTEA_HepaRG_APOA5: Life Technologies and Expression Analysis (LTEA) Assay for Apolipoprotein A-V (APOA5) gene using HepaRG (AID 2283474). A digest of the protocol:
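APOA5 transcript levels were quantified by qRT-PCR, normalized to three housekeeping genes, after 48 h chemical treatment of HepaRG cells (8 points, 100 uM maximum, half-log steps, 0.5% DMSO). Curves fitted in both directions against vehicle.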

Read-out in assay [7]: Apoptosis regulator Bcl-2 (Homo sapiens) (UniProt P10415)
The assay is described as follows: LTEA_HepaRG_BCL2: Life Technologies and Expression Analysis (LTEA) Assay for Bcl-2 gene using HepaRG (AID 2283475). A digest of the protocol: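 Differentiated human HepaRG cells in serum-free induction medium exposed 48 h, in duplicate, to 8-point half-log series from 100 uM in 0.5% DMSO. BCL2 mRNA by qRT-PCR (TaqMan/Fluidigm), normalized to ACTB, GAPDH, POLR2A; bidirectional fit against DMSO.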

Read-out in assay [8]: Bcl-2 (BID) gene, BID (gene 637)
In words: LTEA_HepaRG_BID: Life Technologies and Expression Analysis (LTEA) Assay for Bcl-2 (BID) gene using HepaRG (AID 2283476). A digest of the protocol: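 Gene expression by qRT-PCR in HepaRG cells after 48 h exposure, duplicate wells, eight half-log concentrations topping at 100 uM in 0.5% DMSO. Normalized to ACTB, GAPDH, POLR2A; bidirectional fitting relative to DMSO.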

Read-out in another assay: Caspase-3 (Homo sapiens) (UniProt P42574)
In words: LTEA_HepaRG_CASP3: Life Technologies and Expression Analysis (LTEA) Assay for cysteine-aspartic acid protease (CASP3) using HepaRG (AID 2283477). A digest of the protocol:
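Expression of CASP3 was quantified by TaqMan qRT-PCR against three housekeeping genes (ACTB, GAPDH, POLR2A), bidirectionally versus 0.5% DMSO. HepaRG cultures received compounds in duplicate, top 100 uM with half-log steps, for 48 h in serum-free induction medium.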

Read-out in assay [9]: Cytochrome P450 (CYP24A1), CYP24A1 (gene 1591)
The assay is described as follows: LTEA_HepaRG_CYP24A1: Life Technologies and Expression Analysis (LTEA) Assay for Cytochrome P450 (CYP24A1) using HepaRG (AID 2283478). In a few lines:
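mRNA of CYP24A1 quantified by TaqMan qRT-PCR (ACTB/GAPDH/POLR2A normalization) after 48 h chemical exposure of HepaRG cells, top concentration 100 uM, half-log steps, 0.5% DMSO vehicle, duplicates. Curves fitted bidirectionally against DMSO baseline.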

Read-out in assay [10]: Cytochrome P450 (CYP1A2), CYP1A2 (gene 1544)
The assay is described as follows: LTEA_HepaRG_CYP1A2: Life Technologies and Expression Analysis (LTEA) Assay for Cytochrome P450 (CYP1A2) using HepaRG (AID 2283479). A digest of the protocol:
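CYP1A2 transcript measured by TaqMan qRT-PCR against three housekeeping genes after 48-hour chemical exposure of HepaRG cells. Eight-point half-log series topping at 100 uM in 0.5% DMSO, duplicates; gain or loss fitted relative to vehicle.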

Read-out in assay [11]: cysteine-aspartic acid protease (CASP8), CASP8 (gene 841)
The assay is described as follows: LTEA_HepaRG_CASP8: Life Technologies and Expression Analysis (LTEA) Assay for cysteine-aspartic acid protease (CASP8) using HepaRG (AID 2283480). In a few lines: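 Differentiated human HepaRG cells, plated 48 h then switched to serum-free induction medium, were exposed in duplicate for 48 h to 8 half-log concentrations up to 100 uM in 0.5% DMSO. CASP8 mRNA was quantified by qRT-PCR, normalized to ACTB/GAPDH/POLR2A.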

Read-out in assay [12]: Cytochrome P450 (CYP2B6), CYP2B6 (gene 1555)
In words: LTEA_HepaRG_CYP2B6: Life Technologies and Expression Analysis (LTEA) Assay for Cytochrome P450 (CYP2B6) using HepaRG (AID 2283481). A digest of the protocol:
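CYP2B6 transcript level quantified by qRT-PCR against three housekeeping genes, fitted bidirectionally relative to DMSO. HepaRG cultures received chemicals for 48 h, 8-point half-log series from 100 uM in 0.5% DMSO, duplicate wells, serum-free induction medium.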

Read-out in assay [13]: Cytochrome P450 2C19 (Homo sapiens) (UniProt P33261)
In words: LTEA_HepaRG_CYP2C19: Life Technologies and Expression Analysis (LTEA) Assay for CYP2C19 using HepaRG (AID 2283482). In a few lines:
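CYP2C19 transcript levels by qRT-PCR, normalized to three housekeeping genes, in HepaRG cells after 48 h chemical exposure. Eight-point half-log series topping at 100 uM, 0.5% DMSO vehicle. Increases and decreases both fitted against DMSO.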

Read-out in the next assay: CYP2C8 (gene 1558)
The assay is described as follows: LTEA_HepaRG_CYP2C8: Life Technologies and Expression Analysis (LTEA) Assay for CYP2C8 using HepaRG (AID 2283483). A digest of the protocol: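 Differentiated human HepaRG cells were exposed for 48 h in serum-free induction medium to eight half-log concentrations up to 100 uM in 0.5% DMSO, in duplicate. CYP2C8 mRNA was measured by TaqMan qRT-PCR, normalized to ACTB, GAPDH and POLR2A, and fitted bidirectionally against DMSO.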

Read-out in the next assay: CYP2C9 (gene 1559)
The assay is described as follows: LTEA_HepaRG_CYP2C9: Life Technologies and Expression Analysis (LTEA) Assay for CYP2C9 using HepaRG (AID 2283484). A digest of the protocol: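 Differentiated human HepaRG cells were exposed 48 h in serum-free induction medium to eight half-log concentrations up to 100 uM in 0.5% DMSO. CYP2C9 mRNA was measured by qRT-PCR, normalized to ACTB, GAPDH and POLR2A, and fitted bidirectionally against DMSO.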

Read-out in a further assay: CYP2E1 (gene 1571)
In words: LTEA_HepaRG_CYP2E1: Life Technologies and Expression Analysis (LTEA) Assay for CYP2E1 using HepaRG (AID 2283485). In a few lines: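 HepaRG cells, plated 48 h, then exposed 48 h in serum-free induction medium to eight half-log concentrations from 100 uM in 0.5% DMSO, duplicate. CYP2E1 mRNA by qRT-PCR, normalized to ACTB/GAPDH/POLR2A; bidirectional fit versus DMSO.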

Read-out in the next assay: CYP4A11 (gene 1579)
The assay is described as follows: LTEA_HepaRG_CYP4A11: Life Technologies and Expression Analysis (LTEA) Assay for CYP4A11 using HepaRG (AID 2283486). In a few lines:
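Readout is CYP4A11 transcript level by qRT-PCR, normalized to three housekeeping genes and fitted bidirectionally against 0.5% DMSO. Human HepaRG cells were treated 48 h, in duplicate, with an 8-point half-log series topping at 100 uM.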

Read-out in assay [14]: Cytochrome P450 3A4 (Homo sapiens) (UniProt P08684)
The assay is described as follows: LTEA_HepaRG_CYP3A4: Life Technologies and Expression Analysis (LTEA) Assay for CYP3A4 using HepaRG (AID 2283487). In a few lines:
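In a human hepatic line (HepaRG), duplicate wells were treated 48 h with up to 100 uM chemical in half-log dilutions. Endpoint: CYP3A4 mRNA induction or loss relative to 0.5% DMSO vehicle, by qRT-PCR.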

The structures appear in SMILES notation. The source made the active and inactive calls. How the source made its calls: active means hit-call score of the fitted dose curve at least 0.9, where 1 is the maximum; inactive means score below 0.9.

Broadly, the AC50 is the midpoint of the concentration-response curve, whichever way the signal moves.

Sequence of Apoptosis regulator Bcl-2 (Homo sapiens) (P10415 whole entry, looked up): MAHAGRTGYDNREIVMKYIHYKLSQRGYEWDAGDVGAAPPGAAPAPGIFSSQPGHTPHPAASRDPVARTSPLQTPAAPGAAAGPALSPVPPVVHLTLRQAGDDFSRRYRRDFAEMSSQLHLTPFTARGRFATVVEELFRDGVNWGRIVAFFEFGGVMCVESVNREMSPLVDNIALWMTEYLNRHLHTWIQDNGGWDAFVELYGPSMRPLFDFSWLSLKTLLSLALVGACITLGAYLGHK
Sequence of Cytochrome P450 2C19 (Homo sapiens) (P33261 whole entry, looked up): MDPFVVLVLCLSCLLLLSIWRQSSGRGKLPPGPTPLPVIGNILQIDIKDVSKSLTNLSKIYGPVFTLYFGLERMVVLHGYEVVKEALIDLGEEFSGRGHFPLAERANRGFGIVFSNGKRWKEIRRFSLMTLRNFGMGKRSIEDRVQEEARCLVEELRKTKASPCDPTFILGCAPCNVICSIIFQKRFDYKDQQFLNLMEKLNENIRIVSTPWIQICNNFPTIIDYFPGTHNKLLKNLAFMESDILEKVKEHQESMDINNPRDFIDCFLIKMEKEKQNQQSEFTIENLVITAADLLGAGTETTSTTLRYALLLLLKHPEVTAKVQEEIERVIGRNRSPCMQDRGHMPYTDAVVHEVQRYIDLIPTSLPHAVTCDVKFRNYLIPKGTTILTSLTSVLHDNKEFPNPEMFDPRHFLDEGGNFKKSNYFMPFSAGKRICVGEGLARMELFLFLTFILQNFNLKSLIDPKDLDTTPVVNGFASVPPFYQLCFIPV
Sequence of Caspase-3 (Homo sapiens) (P42574 whole entry, looked up): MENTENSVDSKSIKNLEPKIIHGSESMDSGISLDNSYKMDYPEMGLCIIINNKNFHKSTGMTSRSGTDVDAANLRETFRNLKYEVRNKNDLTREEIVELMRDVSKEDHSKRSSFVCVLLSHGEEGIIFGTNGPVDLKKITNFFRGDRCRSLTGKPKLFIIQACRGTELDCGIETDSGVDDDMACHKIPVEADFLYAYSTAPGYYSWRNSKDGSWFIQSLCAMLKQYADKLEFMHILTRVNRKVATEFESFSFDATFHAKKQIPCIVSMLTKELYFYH
Sequence of Cytochrome P450 3A4 (Homo sapiens) (P08684 whole entry, looked up): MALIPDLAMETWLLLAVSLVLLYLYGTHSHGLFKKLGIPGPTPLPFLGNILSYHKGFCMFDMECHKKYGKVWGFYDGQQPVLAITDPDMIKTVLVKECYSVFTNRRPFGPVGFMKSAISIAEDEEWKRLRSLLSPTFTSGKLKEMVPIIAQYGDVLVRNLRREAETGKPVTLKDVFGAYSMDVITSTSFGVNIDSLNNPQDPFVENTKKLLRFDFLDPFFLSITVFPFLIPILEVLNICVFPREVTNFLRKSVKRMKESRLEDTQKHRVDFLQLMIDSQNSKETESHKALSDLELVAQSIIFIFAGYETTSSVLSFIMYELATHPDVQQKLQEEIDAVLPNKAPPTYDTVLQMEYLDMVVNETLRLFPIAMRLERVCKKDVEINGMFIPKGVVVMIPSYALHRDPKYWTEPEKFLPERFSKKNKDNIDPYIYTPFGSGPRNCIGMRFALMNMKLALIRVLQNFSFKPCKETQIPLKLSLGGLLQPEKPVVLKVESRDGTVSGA

Regarding `CCCCSP(=O)(SCCCC)SCCCC`, the compound was called inactive (in [1]; in [2]; in [3]; in [4]; with BCL2L11 (gene 10018); in assay [6]). Further, the outcome (in [7]; in assay [8]; with Caspase-3 (Homo sapiens); in assay [9]; in assay [11]; with CYP2C8 (gene 1558)) was inactive. In addition, in the assay with CYP2C9 (gene 1559), the compound was called inactive. The AC50 in assay [5] was 50 µM (active); in assay [10], 13 µM (active); in assay [12], 12.5 µM (active); in assay [13] it was 12.8 µM (active); with CYP2E1 (gene 1571), 63.4 µM (active); with CYP4A11 (gene 1579) it was 76.2 µM (active). The half-maximal activity concentration (AC50) in [14] was 26.1 µM (active).
Take `CCC(=O)Nc1ccc(Cl)c(Cl)c1`: the AC50 was 50 µM (active) in assay [1]; 33 µM (active) in assay [10]; 12.6 µM (active) in assay [12]; 32.7 µM (active) in [13]; 50 µM (active) in the assay with CYP2E1 (gene 1571); 50 µM (active) with CYP4A11 (gene 1579). Further, the compound was classed as inactive (in assay [2]; in assay [3]; in assay [5]; in the assay with BCL2L11 (gene 10018); in assay [6]; in assay [7]). The outcome (in assay [8]; with Caspase-3 (Homo sapiens); in [9]; in assay [11]; in the assay with CYP2C8 (gene 1558); with CYP2C9 (gene 1559)) was inactive. For the same compound, the compound was classed as inactive in assay [14].
Consider `CCOP(=O)(OCC)Oc1cc(C)nc(C(C)C)n1`, for which the result (in [1]; in [2]; in assay [3]; in assay [5]; with BCL2L11 (gene 10018); in assay [6]) was inactive. In addition, the result (in assay [7]; in [8]; in the assay with Caspase-3 (Homo sapiens); in assay [9]; in assay [10]; in assay [11]) was inactive. The compound was classed as inactive (in assay [12]; in assay [13]; in the assay with CYP2C8 (gene 1558); in the assay with CYP2C9 (gene 1559); with CYP2E1 (gene 1571); in the assay with CYP4A11 (gene 1579)). In addition, in [14], the outcome was inactive.

The record behind these values is PubChem BioAssay (EPA / NIEHS).
